Potency and affinity values are given separately. Values without a mark were called inactive.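 The calls were made as follows: active = every repeat run showing a signal drop whose fitted half-maximal concentration is at most twice the top tested concentration; inconclusive = repeat runs disagree, or flat partial drop, or poor fit; inactive = the rest.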
assay: HEK293T cytotoxicity, dose response, cytotoxicity control for miR-122 modulator project, cell-based, activator set, cherry-pick (AID 720690); settings: HEK293T viability, CellTiter-Glo luminescence, 48 h; series mostly up to 26 µM; activity change, negative = cytotoxicity: at the top concentration;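 also: 0% = neutral control wells and -100% = MG132 cytotoxic control wells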

Row | SMILES | activity change, negative = cytotoxicity
1 | COCC(=O)Nc1ccc2c(c1)C(=O)N(C)[C@@H]1CC[C@@H](CC(=O)NC3CCCC3)O[C@@H]1CO2 | 3.21% [at 23.5 µM]
2 | CNC(=O)C[C@@H]1CC[C@@H]2[C@@H](COc3ccc(NC(=O)Nc4ccccc4OC)cc3C(=O)N2C)O1 | 17.7%
3 | CCCC(=O)Nc1ccc2c(c1)C(=O)N(C)[C@@H]1CC[C@H](CC(=O)NCC(F)(F)F)O[C@H]1CO2 | 5.51%
4 | OC[C@H]1[C@@H](c2ccccc2)[C@H](CNCC2CCC2)N1CC1CC1 | -6.36%
5 | COc1cccc(NC(=O)Nc2ccc3c(c2)C(=O)N(C)[C@@H]2CC[C@H](CC(=O)O)O[C@H]2CO3)c1 | 2.43%
6 | C/C=C/c1ccc([C@@H]2[C@@H](CO)N(C(C)=O)[C@@H]2CN(CC)C(=O)CN(C)C)cc1 | -3.94%
7 | CNc1nc(NCC2CCCCC2)c2sccc2n1 | -0.267%
8 | C[C@@H]1CCCCO[C@H](CN(C)CC2CCCCC2)[C@H](C)CN([C@H](C)CO)C(=O)c2cc(NC(=O)Nc3ccc4c(c3)OCO4)ccc2O1 | -18.8% [at 12 µM]
9 | C[C@H]1CN([C@@H](C)CO)S(=O)(=O)c2ccc(-c3ccc(C(=O)N(C)C)cc3)cc2O[C@H]1CN(C)C(=O)C1CCC1 | 5.13%
10 | CNc1nc(NCCOc2ccccc2)c2sccc2n1 | -26.9%
11 | COc1cccc(-c2nc(NCCN3CCOCC3)c3ccccc3n2)c1O | -17.9%
12 | CN(C)CCCNC(=O)C[C@H]1CC[C@H]2[C@H](COc3ccc(NC(=O)NC4CCCC4)cc3C(=O)N2C)O1 | 3.63%
13 | Cc1ccc(C2CC(C(F)(F)F)n3nc(C(=O)NCc4ccco4)cc3N2)cc1 (stereo not drawn) | 5.97%

Reference: PubChem BioAssay AID720690 (Broad Institute, 2013)
